Measurements from PubChem BioAssay (NCATS).
Inconclusive results are not listed. Calls of active or inactive are those of the source. Unless noted, the call rests on the fitted dose curve; in most records, active means well fitted curve in the direction sought with a large enough effect; inconclusive means small, poorly fitted or top-dose-only effect, or another doubt; inactive means no such curve, though single readings can be large; an effect the other way counts as inactive or inconclusive.

What was measured:
[1] = Cell Viability - HepG2 (AID 433; calls by dose curve;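 further: potency means the concentration at half of the fitted maximal effect; potency for ATP loss meaning cytotoxicity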); details: qHTS
Summary of the method: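 ATP luminescence (CellTiter-Glo) after 40 h compound exposure, 37 °C, HepG2, 1500 cells/well, complete medium. Normalized: DMSO = basal, 100 uM tamoxifen = 100% inhibition. AC50 via standard Hill equation.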

[2] = Cell Viability - MRC5 (AID 434; calls by dose curve;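 further: potency means the concentration at half of the fitted maximal effect; potency reflects cytotoxicity seen as loss of intracellular ATP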); details: MRC5 lung fibroblast viability, qHTS
Summary of the method: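 MRC5 normal human lung fibroblasts, 1500 cells/well, exposed to compound for 40 hr at 37 C. Cellular ATP was read by CellTiter-Glo luminescence; data normalized to DMSO and 100 uM tamoxifen, with AC50 from Hill fits.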

[3] = Cellular Toxicity (caspase-3) H-4-II-E (AID 663); details: H-4-II-E rat hepatoma; Potency: caspase-3 activation; series mostly up to 92.2 µM;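 further: cells exposed to compound for 16 hr before readout; 0% = DMSO basal and 100% = 100 µM tamoxifen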
Summary of the method: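 Rat hepatoma H-4-II-E cells (1500/well) plated 5 hr, then exposed to compound titrations for 16 hr at 37 °C. Caspase-Glo 3/7 luminescence read after 20 min at RT; data normalized to DMSO and 100 uM tamoxifen, AC50 from Hill fits.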

[4] = Cellular Toxicity (caspase-3) Renal Proximal Tubule (AID 667); details: renal proximal tubule cells; series mostly up to 91.7 µM;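 further: cells exposed to compound for 16 hours at 37 °C before detection; 0% = DMSO basal and 100% = 10 µM staurosporine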
Summary of the method: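 Luminescent caspase 3/7 signal from peptide-aminoluciferin cleavage measures apoptosis in freshly isolated rat kidney proximal tubule cells after 16 h compound exposure. Concentration-response data are normalized to DMSO and 10 uM staurosporine, and AC50 values come from Hill equation fits.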

[5] = target: Cytochrome P450 3A4 (Homo sapiens) (UniProt P08684); experiment: qHTS Assay for Inhibitors and Substrates of Cytochrome P450 3A4 (AID 884); details: recombinant CYP3A4, Luciferin-PPXE luminescence; series mostly up to 57.1 µM; further: on the % scale 0 is the no-effect control and ±100 the full control effect; nearly all actives have a fitted effect of over 50% in size
Summary of the method: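 20 nM human CYP3A4 with 25 uM Luciferin-PPXE (at KM) in 200 mM KPO4, preincubated 10 min with compound; NADPH regeneration started a 60 min RT reaction. Luciferin detected by luminescence, normalized to 57 uM ketoconazole as full inhibition.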

[6] = MultiTox-Fluor Cytotoxicity Assay - LYMP1-003 - Live Cells (AID 962); details: LYMP1-003 lymphoblastoid cells, MultiTox-Fluor live-cell protease fluorescence; series mostly up to 92.2 µM;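 further: 0% = DMSO only and full loss = 92 µM tetraoctylammonium bromide; cytotoxic hits lower the live-cell protease signal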
Summary of the method: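 LYMP1-003 human lymphoblastoid cells (2500/well) in complete medium were preincubated 5 hr at 37 C, then exposed to compounds for 16 hr at 37 C. Live-cell protease cleavage of GF-AFC read by fluorescence (Ex/Em 405/510); AC50 from Hill fits.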

[7] = Cell Viability - LYMP2-003 (AID 965); details: LYMP2-003 lymphoblastoid cell viability; series mostly up to 92.2 µM;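 further: cells exposed to compounds for 24 h before reading; 0% = DMSO only and full effect = 92 µM tetraoctylammonium bromide; nearly all actives have a fitted effect of over 50% in size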
Summary of the method: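 CellTiter-Glo luminescence (cellular ATP) after 24 h compound exposure at 37 C in complete medium; 2500 cells/well, 5 h settling beforehand. Concentration-response fitted to standard Hill equation for AC50. Tetraoctylammonium bromide served as positive control.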

[8] = Cell Viability - LYMP2-005 (AID 967); details: LYMP2-005 lymphoblastoid cell viability; series mostly up to 92.2 µM;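 further: plate controls were DMSO only for no effect and 92 µM tetraoctylammonium bromide control for full effect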
Summary of the method: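 Steps: seed 2500 LYMP2-005 cells/well, incubate 5 h at 37 C, add compound, incubate 24 h at 37 C, add CellTiter-Glo, wait 30 min at RT, read luminescence. Concentration-response data fitted to Hill equation for AC50.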

[9] = Cell Viability - LYMP2-015 (AID 971); details: LYMP2-015 lymphoblastoid cell viability; series mostly up to 92.2 µM;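 further: 0% = DMSO only and full effect = 92 µM tetraoctylammonium bromide; nearly all actives have a fitted effect of over 55% in size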
Summary of the method: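 Human lymphoblastoid cells (2500/well) in complete medium were preincubated 5 hr at 37 C, then compound-treated 24 hr at 37 C. Intracellular ATP was read by CellTiter-Glo luminescence after 30 min at room temperature; AC50 came from Hill-equation concentration-response fits.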

[10] = Cell Viability - LYMP2-017 (AID 972); details: LYMP2-017 lymphoblastoid cell viability; series mostly up to 92.2 µM; further: on the % scale 0 is the no-effect control and ±100 the full control effect; nearly all actives have a fitted effect of over 55% in size
Summary of the method: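 Human lymphoblastoid cells (2500/well) were seeded in complete medium, held 5 hr at 37 C, then exposed to compounds for 24 hr at 37 C. Intracellular ATP was read by CellTiter-Glo luminescence after 30 min at room temperature, with AC50 values from Hill-equation fits.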

[11] = Cell Viability - LYMP2-007 (AID 979); details: LYMP2-007 lymphoblastoid cell viability; series mostly up to 92.2 µM;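 further: cells exposed to compound for 24 h before reading; 0% = DMSO only and the negative end = 92 µM tetraoctylammonium bromide; nearly all actives have a fitted effect of over 60% in size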
Summary of the method: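 Human lymphoblastoid cells (2500/well) were plated in complete medium, incubated 5 hr at 37 C, then exposed to compounds for 24 hr at 37 C. Intracellular ATP was read by CellTiter-Glo luminescence after 30 min at room temperature; AC50 from Hill fits.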

[12] = Cell Viability - LYMP2-014 (AID 983); details: LYMP2-014 lymphoblastoid cells, viability qHTS; series mostly up to 92.2 µM;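 further: plate controls were DMSO only for no effect and 92 µM tetraoctylammonium bromide for full effect; nearly all actives have a fitted effect of over 50% in size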
Summary of the method: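 Human lymphoblastoid cells (2500/well) were pre-incubated 5 hr at 37 C, then exposed to compounds in complete medium for 24 hr at 37 C. Intracellular ATP was read by CellTiter-Glo luminescence after 30 min at room temperature; AC50 from Hill fits.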

[13] = Cell Viability - LYMP2-016 (AID 984); details: LYMP2-016 lymphoblastoid cell viability, qHTS; series mostly up to 92.2 µM; further: on the % scale 0 is the no-effect control and ±100 the full control effect; nearly all actives have a fitted effect of over 55% in size
Summary of the method: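 qHTS, 1536-well: 2500 LYMP2-016 cells/well, 5 hr 37 C, compound added, 24 hr 37 C, CellTiter-Glo 30 min RT, luminescence. Tetraoctylammonium bromide positive control. AC50 via Hill fit.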

[14] = Cell Viability - LYMP2-024 (AID 988); details: LYMP2-024 lymphoblastoid cell viability; series mostly up to 92.2 µM;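 further: plate controls were DMSO only for no effect and 92 µM tetraoctylammonium bromide for full effect; nearly all actives have a fitted effect of over 60% in size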
Summary of the method: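 Human lymphoblastoid cells (2500/well) in complete medium were preincubated 5 hr at 37 C, then exposed to compounds for 24 hr at 37 C. Intracellular ATP was read by CellTiter-Glo luminescence; AC50 from Hill-equation fits of concentration-response data.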

[15] = Cell Viability - LYMP1-002 - Assay at 40 hr (AID 994); details: LYMP1-002 lymphoblastoid cell viability; series mostly up to 92.2 µM;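 further: 0% = DMSO only and full inhibition = 92 µM tetraoctylammonium bromide; nearly all actives have a fitted effect of over 60% in size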
Summary of the method: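 Human lymphoblastoid cells, 2500/well in complete medium, were preincubated 5 hr at 37 C, then exposed to compounds for 40 hr at 37 C. Intracellular ATP was read by CellTiter-Glo luminescence after 30 min at room temperature; AC50 from Hill-equation fits.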

[16] = qHTS assay for small molecule activators of the p53 signaling pathway (AID 651743; active means well fitted activation curve with a large enough effect in the signal ratio, not every such curve was filed as active; the % refers to the signal ratio; further: % of control where 0% means no effect); details: HCT-116 p53RE-bla, beta-lactamase FRET ratio, 16 h; activation: stronger effect = higher value
Summary of the method: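 HCT-116 p53RE-bla, 4,000 cells/well; 5 h settle; cpd/DMSO 16 h, 37 C; LiveBLAzer B/G 2 h RT; fluorescence intensity.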

[17] = target: Tumor necrosis factor (Homo sapiens) (UniProt P01375); experiment: qHTS assay to identify small molecules that stimulate Tumor Necrosis Factor-alpha (TNF-alpha) secretion (AID 651757; active means well fitted curve in the direction sought with a large enough effect in the signal ratio; the % refers to the signal ratio; further: 0% is about no effect); details: Human cells, HTRF 665/615 ratio; series mostly up to 92.2 µM
Summary of the method: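 THP-1 cells were exposed to compounds for 17 hrs at 37 C, after which secreted TNF-alpha was measured by homogeneous HTRF (TR-FRET) using cryptate- and XL665-labeled anti-TNF-alpha antibodies, read after 3 hr at room temperature.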

[18] = qHTS assay for small molecule antagonists of the retinoid-related orphan receptor gamma (ROR-gamma) signaling pathway - cell viability counter screen (AID 720652; active means well fitted curve in the direction sought with a large enough effect in the repeat runs; an effect the other way counts as inactive or inconclusive;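 further: CHO reporter cells with doxycycline-induced ROR-gamma expression; compound exposure lasted 16 hr before ATP read; on the % scale 0 is the no-effect control and ±100 the full control effect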); details: RORgamma reporter cell line viability counter screen; series mostly up to 92.2 µM
Summary of the method: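 Counter screen in CHO cells carrying TET-inducible ROR-gamma and an ROR response element-luciferase reporter; cells plated 5 hr, compound pinned, doxycycline added, then 16 hr at 37 C. Viability read as intracellular ATP by CellTiter-Glo luminescence.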

[19] = MultiTox-Fluor Cytotoxicity Assay - LYMP1-002 - Dead Cells (AID 960); details: LYMP1-002 lymphoblastoid cells, dead-cell protease fluorescence; series mostly up to 46.1 µM;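 further: 0% = DMSO and 100% = tetraoctylammonium bromide; nearly all actives have a fitted effect of over 60% in size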
Summary of the method: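 Human lymphoblastoid cells (LYMP1-002), 2500/well in complete medium, were exposed to compounds for 16 hr at 37 C. Dead-cell protease activity was read as bis-AAF-R110 fluorescence (Ex/Em 485/520), normalized to DMSO and 15 uM tetraoctylammonium bromide; AC50 from Hill fits.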

[20] = qHTS assay for cell viability of HEK293 cells (AID 743288); details: ATP luminescence (CellTiter-Glo), 18 h, stronger effect = lower value; further: on the % scale 0 is the no-effect control and ±100 the full control effect; nearly all actives have a fitted effect of over 50% in size
Summary of the method: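 Environmental chemicals tested in qHTS format against parental HEK293 cells; 18 h treatment, 37 C; read-out ATP luminescence (CellTiter-Glo), 30 min RT development.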

Sequence of Tumor necrosis factor (Homo sapiens) (P01375 whole entry, looked up): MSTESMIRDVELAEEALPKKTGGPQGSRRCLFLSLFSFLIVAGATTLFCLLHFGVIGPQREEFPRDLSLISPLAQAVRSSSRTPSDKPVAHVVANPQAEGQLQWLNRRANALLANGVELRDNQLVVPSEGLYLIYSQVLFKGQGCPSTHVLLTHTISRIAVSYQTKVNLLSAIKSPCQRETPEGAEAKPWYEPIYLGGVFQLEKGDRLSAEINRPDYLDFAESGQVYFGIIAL
Sequence of Cytochrome P450 3A4 (Homo sapiens) (P08684 whole entry, looked up): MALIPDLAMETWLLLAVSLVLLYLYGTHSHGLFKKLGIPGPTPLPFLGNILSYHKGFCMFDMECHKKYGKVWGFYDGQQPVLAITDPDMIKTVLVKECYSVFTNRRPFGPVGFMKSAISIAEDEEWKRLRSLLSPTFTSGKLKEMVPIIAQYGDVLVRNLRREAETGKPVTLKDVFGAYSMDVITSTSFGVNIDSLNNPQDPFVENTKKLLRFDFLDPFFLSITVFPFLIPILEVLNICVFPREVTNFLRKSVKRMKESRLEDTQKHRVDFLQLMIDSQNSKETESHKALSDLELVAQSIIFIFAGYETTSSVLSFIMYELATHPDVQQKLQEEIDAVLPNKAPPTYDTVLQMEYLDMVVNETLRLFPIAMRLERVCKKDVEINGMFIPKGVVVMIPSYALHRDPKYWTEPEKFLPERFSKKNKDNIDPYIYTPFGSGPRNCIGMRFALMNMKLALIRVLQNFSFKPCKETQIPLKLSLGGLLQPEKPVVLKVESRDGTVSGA

ClCC(Cl)Cl
inactive: Potency [1] > 92 µM | Potency [2] > 92 µM | Potency [3] | outcome [4] | Potency [5] | outcome [6] | Potency [7] | Potency [8] | Potency [9] | Potency [10] | Potency [11] | Potency [12] | Potency [13] | Potency [14] | Potency [15] | activation [16] -0.152% | outcome [17] | Potency [18]

O=C(O)C(Cl)Br (stereo unspecified)
inactive: Potency [1] > 92 µM | Potency [2] > 92 µM | Potency [3] | outcome [4] | Potency [5] | Potency [19] | outcome [6] | Potency [7] | Potency [8] | Potency [9] | Potency [10] | Potency [11] | Potency [12] | Potency [13] | Potency [14] | Potency [15] | activation [16] 0.485% | outcome [17] | Potency [18] | max response [20] 6.83%

O=S(=O)(O)F
inactive: Potency [1] > 92 µM | Potency [2] > 92 µM | Potency [3] | outcome [4] | Potency [5] | Potency [19] | outcome [6] | Potency [7] | Potency [8] | Potency [9] | Potency [10] | Potency [11] | Potency [12] | Potency [13] | Potency [14] | Potency [15] | outcome [17] | Potency [18] | max response [20] -2.74%

[O-][Cl+]O
inactive: Potency [1] > 92 µM | Potency [2] > 92 µM | Potency [3] | outcome [4] | Potency [5] | Potency [19] | outcome [6] | Potency [7] | Potency [8] | Potency [9] | Potency [10] | Potency [11] | Potency [12] | Potency [13] | Potency [14] | Potency [15] | activation [16] 0.903% | outcome [17] | Potency [18] | max response [20] -2.54%

BrCC(Br)C1CCC(Br)C(Br)C1 (stereo unspecified)
inactive: Potency [1] > 92 µM | Potency [2] > 92 µM | outcome [4] | Potency [5] | Potency [19] | outcome [6] | Potency [7] | Potency [8] | Potency [9] | Potency [10] | Potency [11] | Potency [12] | Potency [13] | Potency [14] | Potency [15] | activation [16] -5.49% | outcome [17] | Potency [18] | max response [20] 1.74%
